Results filed as inconclusive are left out. Entries that show only a call come without a potency. Activity calls are given as the source filed them. Calls follow the shape of the dose curve; as a rule, active = well fitted inhibition curve with a large enough effect; inconclusive = small, poorly fitted or top-dose-only effect; inactive = flat fitted curve, though single readings scatter.
Key:
Test in all cases: qHTS profiling for inhibitors of Plasmodium falciparum proliferation (AID 504749); also: nearly all actives have a fitted effect of over 60% in size
Settings in all cases: P. falciparum in erythrocytes, SYBR Green DNA, 72 h; series mostly up to 28.7 µM
FAB9 = test system: FAB9
Outline: (§1)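 Readout was DNA-dye fluorescence from lysed cultures, ex 485/em 535 nm. Parasitized red cells had grown 72 h with compound; data scaled between 0.29 uM artemisinin and DMSO wells and corrected using vehicle-only plates.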

HB3 = test system: HB3
Outline: as §1

ICS = test system: ICS
Outline: as §1

JCK = test system: JCK
Outline: as §1

N140 = test system: N140
Outline: as §1

P93_24 = test system: P93_24
Outline: as §1

P94_40 = test system: P94_40
Outline: as §1

PAD = test system: PAD
Outline: as §1

PC15 = test system: PC15
Outline: as §1

PC49 = test system: PC49
Outline: as §1

SC27B = test system: SC27B
Outline: as §1

TAB109 = test system: TAB109
Outline: as §1

TAB113 = test system: TAB113
Outline: as §1

TAB165 = test system: TAB165
Outline: as §1

W2 = test system: W2
Outline: as §1

GB4 = test system: GB4
Outline: as §1

PC26 = test system: PC26
Outline: as §1
Potency is read from the fitted curve at half-maximal effect.

Compound	Potency (FAB9)	Potency (HB3)	Potency (ICS)	Potency (JCK)	Potency (N140)	Potency (P93_24)	Potency (P94_40)	Potency (PAD)	Potency (PC15)	Potency (PC49)	Potency (SC27B)	Potency (TAB109)	Potency (TAB113)	Potency (TAB165)	Potency (W2)	Potency (GB4)	Potency (PC26)
CCN(CC)C(=O)/C(Cl)=C(\C)OP(=O)(OC)OC	inactive	inactive	inactive	inactive	inactive	inactive	inactive	inactive	inactive	inactive	inactive	inactive	inactive	inactive			
COc1ccc2c(c1OC)C(=O)OC2C1c2cc3c(cc2CCN1C)OCO3 (stereo unspecified)	inactive	inactive	inactive	inactive	inactive	inactive	inactive	inactive	inactive	inactive	inactive	inactive	inactive	inactive			
c1cc2c(c(NC3=NCCN3)c1)CCCC2	inactive	inactive		inactive	inactive	inactive	inactive	inactive			inactive	inactive	inactive	inactive	inactive		
O=c1[nH]cc(N(CCCl)CCCl)c(=O)[nH]1	inactive	inactive		inactive	inactive	inactive	inactive	inactive	inactive	inactive	inactive	inactive	inactive	inactive	inactive	inactive	inactive
CC1CCC(C(C)C)C(OC(=O)c2ccccc2N)C1 (stereo unspecified)	inactive			inactive	inactive	inactive		inactive		inactive	inactive	inactive	inactive				inactive
c1ccc(C2(N3CCCC3)CCCCC2)cc1				inactive	12.6 µM (active)	5.62 µM (active)	inactive					7.94 µM (active)		12.6 µM (active)	7.57 µM (active)	12 µM (active)	13.5 µM (active)
CC12NC(Cc3ccccc31)c1ccccc12 (stereo unspecified)	inactive	inactive		inactive	inactive	10 µM (active)		inactive	inactive	inactive		2.82 µM (active)			4.26 µM (active)		inactive
CNC(=O)Oc1ccccc1C(=O)Nc1ccccc1	inactive	inactive	12.6 µM (active)						inactive						13.5 µM (active)	15.1 µM (active)	
CCCCCCCCCC(=O)O[C@H]1CC[C@H]2[C@@H]3CCC4=CC(=O)CC[C@]4(C)[C@H]3CC[C@]12C	inactive	inactive		inactive	inactive	inactive	inactive	inactive	inactive	inactive	inactive	inactive	inactive	inactive		inactive	inactive
C/C(=C\c1csc(C)n1)[C@@H]1C[C@@H]2O[C@]2(C)CCC[C@H](C)[C@H](O)[C@@H](C)C(=O)C(C)(C)[C@@H](O)CC(=O)O1		0.0009 µM (active)	0.0018 µM (active)	0.0089 µM (active)	0.0045 µM (active)	0.0035 µM (active)	0.0028 µM (active)	0.0035 µM (active)			0.005 µM (active)	0.0025 µM (active)	0.0035 µM (active)	0.0022 µM (active)	0.0013 µM (active)	0.0019 µM (active)	0.0034 µM (active)
O=c1c2ccccc2[se]n1-c1ccccc1	inactive	inactive		inactive						inactive			11.2 µM (active)				
c1ccc2cc(CC3=NCCN3)ccc2c1	inactive	inactive	inactive	inactive	inactive	inactive	inactive	inactive	inactive	inactive	inactive	inactive	inactive	inactive	inactive		inactive
C[C@@H](Cc1ccccc1)NCCC(c1ccccc1)c1ccccc1	inactive		3.16 µM (active)	inactive						inactive					2.87 µM (active)		
C=CCN=C=S	inactive	inactive	inactive	inactive	inactive	inactive	inactive	inactive	inactive	inactive	inactive	inactive	inactive	inactive			
CCOc1ccc2c3c1O[C@H]1[C@@H](O)C=C[C@H]4[C@@H](C2)N(C)CC[C@@]341	inactive	inactive	inactive	inactive	inactive	inactive	inactive	inactive	inactive	inactive	inactive		inactive	inactive			
CCC1(c2ccccc2)C(=O)NC(=O)N(C)C1=O (stereo unspecified)	inactive	11.2 µM (active)	3.98 µM (active)	inactive			inactive			inactive					6.75 µM (active)		

Source: PubChem BioAssay (NCATS)
